These results are taken from PubChem BioAssay (EPA / NIEHS).

Active and inactive are the calls of the source. Rule for the calls: active = hit-call score of the fitted dose curve at least 0.9, where 1 is the maximum; inactive = score below 0.9.

Read-out in the test: Vascular cell adhesion molecule 1 (VCAM1), VCAM1 (gene 7412)
The test is described as follows: BSK_LPS_VCAM1: BioMAP Diversity Plus: LPS Assay for Vascular cell adhesion molecule 1 (VCAM1) Biomarker Activity (AID 2283086). Conditions: primary human HUVEC with PBMC; actives raise or lower the signal. How it is done:
BSK_LPS is a cell-based, multiplexed-readout assay that uses umbilical vein endothelium and peripheral blood mononuclear cells, a human vascular primary cell co-culture, with measurements taken at 24 hours after chemical dosing in a 96-well plate.BSK_LPS_VCAM1 is an assay component measured in the BSK_LPS assay. It measures VCAM-1 antibody related to regulation of gene expression using ELISA technology.Data from the assay component BSK_LPS_VCAM1 was analyzed into 1 assay endpoint. This assay endpoint, BSK_LPS_VCAM1, was analyzed with bidirectional fitting relative to DMSO as the negative control and baseline of activity. Using a type of binding reporter, gain or loss-of-signal activity can be used to understand changes in the signaling as they relate to the gene VCAM1. Furthermore, this assay endpoint can be referred to as a primary readout, because this assay has produced multiple assay endpoints where this one serves a signaling function. To generalize the intended target to other relatable targets, this assay endpoint is annotated to the cell adhesion molecules intended target family, where the subfamily is Immunoglobulin CAM.
The levels of cell surface (or secreted, indicated by the prefix "s") biomarker endpoints were measured by ELISA. Overt cytotoxicity to cells in confluent adherent cultures (all systems other than the BT system) was assessed by measuring total protein levels using sulforhodamine B (SRB) staining in parallel cultures at the time of biomarker measurements, indicated as SRB endpoints. For proliferation assays for adherent cell types, individual cell types are cultured at sub-confluence and relative cell numbers quantified by SRB staining at time points optimized for each system (48 h: 3C and CASM3C systems; 72 h: BT and HDF3CGF systems; 96 h: SAg system). SRB was performed by staining cells with 0.1% SRB after fixation with 10% TCA and reading wells at 560 nm.Viability and proliferation of PBMC (T cells) was quantified by Alamar Blue reduction for the SAg and BT systems. For PBMC viability (referred to as PBMC Cytotoxicity within the assay endpoint names), cells were plated (75,000/well in a 96-well plate) and then chemical samples added for 1 h before addition of activators, SEB and TSST-1 (20 ng/mL final concentration each). Cells were incubated for 90 h. Then, Alamar Blue (20 uL/well) (Invitrogen, Cat DAL1100) was added for 6 h, and the plates were read with a fluorescence microplate reader at 546/580 nm (excitation/emission). For PBMC proliferation, cells were plated and activated as above but incubated for only 16 h prior to addition of Alamar Blue. Plates were read after 6 h.
As for `OCCN(CCO)CCO`, the outcome was inactive.

As for `Cc1cccc(OP(=O)(Oc2cccc(C)c2)Oc2cccc(C)c2)c1`, the outcome was inactive.

As to `COc1ccccc1N`, the result was inactive.

Take `COCC(=O)N(c1c(C)cccc1C)[C@H](C)C(=O)OC`: the result was inactive.

For `c1ccc(-c2cccc(-c3ccccc3)c2)cc1`, the AC50 (in general, the midpoint of the concentration-response curve, whichever way the signal moves) was 27.3 µM (active).

On to `O=C(N[C@H]1CN2CCC1CC2)c1ccc2c(c1)OCCO2`, for which the outcome was inactive.

Turning to `CCOP(=S)(OCC)OP(=S)(OCC)OCC`, the AC50 is 20 µM (active).

Consider `OC(Cc1ccccc1Cl)(Cn1cncn1)C1(Cl)CC1` (stereo not given), for which the result was inactive.

In the case of `[Cl][Sn]([c]1ccccc1)([c]1ccccc1)[c]1ccccc1`, the AC50 is 0.195 µM (active).

With `c1ccc2sc(SNC3CCCCC3)nc2c1`, the outcome was inactive.

For `CCOP(=O)(OCC)SCCSCC`, the outcome was inactive.

In the case of `Oc1ccc(Cc2ccc(O)cc2)cc1`, the result was inactive.

With `Cc1c([N+](=O)[O-])c(C)c([N+](=O)[O-])c(C(C)(C)C)c1[N+](=O)[O-]`, the outcome was inactive.

For the compound `NC(=O)CCl`, the result was inactive.

As for `O=c1oc2ccccc2c(O)c1C(CC(O)c1ccc(-c2ccc(Br)cc2)cc1)c1ccccc1` (stereo not given), the AC50 was 14.1 µM (active).

Turning to `CCOP(=S)(OCC)SCS(=O)(=O)C(C)(C)C`, the result was inactive.

As to `Cc1cc(C(C)(C)c2ccc(O)c(C)c2)ccc1O`, the result was inactive.

Consider `CC(C)O.CC(C)O.OCCN(CCO)CCO.OCCN(CCO)CCO.[Ti]`, for which the result was inactive.

For `CCN(CC)C(=O)C(Cl)=C(C)OP(=O)(OC)OC`, the result was inactive.

For the compound `CCOC(=O)C(SP(=S)(OC)OC)c1ccccc1` (stereo not given), the AC50 was 14.6 µM (active).

Take `Clc1cccc(Cl)c1Cl`: the result was inactive.

Take `CC(C)(C)c1cc([N+](=O)[O-])cc(C(C)(C)C)c1O`: the outcome was inactive.

Take `CC(C)N(C(=O)CCl)c1ccccc1`: the AC50 was 18 µM (active).

Turning to `Oc1c(Br)cc(Br)cc1Br`, the outcome was inactive.

For the compound `O=C(Cc1ccccc1)OCCc1ccccc1`, the result was inactive.

Consider `Nc1ccc(N)cc1`, for which the outcome was inactive.

`Clc1cccc(Cl)c1`: the outcome was inactive.

In the case of `OC(Cc1ccccc1Cl)(Cn1[nH]cnc1=S)C1(Cl)CC1` (stereo not given), the result was inactive.

For `CCCCCCCCCCCCN(C)C`, the result was inactive.

For `Oc1c(Cl)cc(Cl)cc1Cl`, the result was inactive.

In the case of `CN(C)C(=S)S`, the result was inactive.

On to `Cc1ccccc1OP(=O)(Oc1ccccc1)Oc1ccccc1`, for which the concentration at half-maximal activity (AC50) is 20 µM (active).

With `O=[N+]([O-])c1ccc(Nc2ccccc2)cc1`, the result was inactive.

`CCCCN(CCCC)C(=S)[S-].CCCCN(CCCC)C(=S)[S-].[Ni+2]`: the result was inactive.

Consider `CC(C)(COCC1CO1)COCC1CO1` (stereo not given), for which the outcome was inactive.

With `O=C(O)C1(c2ccc3c(c2)OC[C@H](Cc2ccc(-c4ccccc4)cc2)[C@H]3O)CCCC1`, the AC50 is 20 µM (active).

Take `CCOC(=O)CCN(SN(C)C(=O)Oc1cccc2c1OC(C)(C)C2)C(C)C`: the concentration at half-maximal activity (AC50) was 20 µM (active).

As for `Nc1c(Oc2ccccc2)cc(O)c2c1C(=O)c1ccccc1C2=O`, the outcome was inactive.

Regarding `CCCCCCCCCCCCc1cccc(S(=O)(=O)O)c1`, the outcome was inactive.

Regarding `Oc1cc(Cl)c(Cl)cc1Cl`, the concentration at half-maximal activity (AC50) was 32 µM (active).
